# Assay results from PubChem BioAssay AID1508600 (Functional Genomics Laboratory (NCATS/FGL), 2020).
# Hit rate of the full screen: of about 53,000 sequences, about 3,700 (7%) were called active. This excerpt belongs to a sample that is enriched for actives. A number with no mark means an inactive call.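 How the source made its calls: active means gene knockdowns whose robust z-score for IL-1 alpha signal is at least 2 or at most -2, so actives lie on both sides; inactive means the rest.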
# Test: Components of the Cytosolic LPS Sensing Pathway: Gene Identification via Genome-wide siRNA Screen;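 further: robust z of the log signal after scaling to non-targeting control siRNA wells of the plate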
# Conditions: RAW264.7 macrophages, IL-1a HTRF, actives lie on both sides, screened at 100 nM (by protocol), cells primed 5 h with Pam3CSK4 first
# Outline: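 Mouse macrophage line RAW264.7 is transfected with siRNA (100 nM final), grown 48h, primed with TLR ligand Pam3CSK4 5 h and given intracellular LipidA 24 h. IL-1a in supernatant is read by HTRF and viability by luminescence.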
row,Sequence,z-score
1,GGUACUGUUGCGCUUUGCUTT against Ciao3,1.47
2,GGAAUUCAGCUUUGUGCAATT against Asl,0.764
3,GCAGCUCCCAAUCUCACUUTT against Ankrd34a,0.171
4,GCAAAACCAAGUGAAUGUGTT against Plac1,-0.774
5,GGAACUUCUCAAAAGGCUGTT against Tspoap1,-0.0418
6,GCCCUCCGAGAAAAACAUCTT against Gjb5,2.05 (active)
7,CGGCUAAGGAAAAAUGUGATT against Nr1h4,-1.26
8,GGUUCCUUAAUCACUUUGCTT against Ndufa9,-0.139
9,GGGAAAAUUCCAGAAUUGUTT against Serpinb9c,-1.37
10,GGCCCAUCACUUACUAAAGTT against Exoc3l,0.224
11,CGCAGAUAAUAUCUUUGUCTT against Olfr461,0.389
12,GCUCAACAAAGCCUGUUCGTT against Zp3,2.35 (active)
13,GCGGCAGAUCUUCGAUUUCTT against Nkain1,0.168
14,GGGACUCUAAAAACAAUGATT against Zkscan14,2.67 (active)
15,GGAGCUCUUUGAGUACAUCTT against Ift46,2.48 (active)
16,GGAAAAGUCCCGUAUGGAGTT against Gcc1,-3.14 (active)
17,GGUUAAAUCGAUUUUGCAUTT against Acbd5,-0.185
18,CCUGUAGGUGGAAUAAACATT against Awat2,-2.28 (active)
19,GAAAGAAACGGCAGAUUGCTT against Vmn2r122,0.133
20,GGCAGUAGCCAGAAGGCAUTT against Rnf215,0.373
21,GGUUAGGCACAAAUAAGUUTT against B230206H07Rik,1.08
22,GCUGAGAAUCGUUUAAAUGTT against Ugt2a3,0.00662
23,GGCUUUGUUAGUCUAUGACTT against Dzip1l,-0.552

row,Sequence,z-score
1,CCUGACAUUCUUUAAUCCATT against Synb,0.6
2,GCUAGAAAAAAAUCAGUUGTT against Eif2a,0.6
3,CCAUGCUUCCCUUCAACAUTT against Adcy2,2.64 (active)
4,GUUAACCCUGAGCCUAAACTT against Spata3,0.356
5,GGUUUACCUCUAUGCUAUGTT against Upk3a,1.39
6,GGAAAAAGCCAAGCUCAUCTT against Syt3,-1.5
7,GGAGGAAAUACAUGAUAAATT against Strap,-0.159
8,GGUUUUGUUAUGGUAAGUCTT against Vdr,-0.573
9,GCAGUCCUCGUCCUCAAAGTT against Btbd10,2.16 (active)
10,GGUGAAGAAAGCACUAGUUTT against Olfr979,-0.873
11,CCAUAUUUGAAGAAGUCCATT against Espl1,-0.325
12,CGAAGCUCAACAGAUUCCUTT against Prl7a2,-0.278
13,CCCAGCAGGCCAUAUUAGUTT against Cks1b,0.377
14,GGAAGAAGCAACCACAUUCTT against Evl,0.898
15,GGAGUUACGUAGAACUACCTT against Adam25,0.543
16,GGAUAUCUCACUGCUUUUATT against Mpp5,2.13 (active)
17,CGCGUAGAUAAGAAGUAUUTT against Anks1,0.181
18,GCACUGUCGCAUCAUCAGATT against D230025D16Rik,1.83
19,GCAUAUGGACUUUCUGUCATT against Iws1,-0.157
20,GCAACUGCCUAGGCUUGAUTT against Slc30a7,4.79 (active)
21,GCAGUAAAAUGACAUUUGGTT against Dennd6b,0.694
22,GGCUGAAAGUGAAGAAACGTT against Srp68,-2.11 (active)
23,GGAGUGGCCAUUAAAUUUATT against Slc17a8,2.75 (active)

row,Sequence,z-score
1,GGUGAAGUUACAGUCAAAUTT against Nolc1,2.54 (active)
2,AGAAAUGCCUCUUCAGUGATT against Olfr884,1.59
3,GGUCGUGAUAUUAUUGGGUTT against Ddx47,2.91 (active)
4,GCUGUCACUUUGAAUCCCUTT against Nrg1,-0.988
5,GGUGCAUGAAGAGUUAAAATT against Jade1,1.5
6,CGAUUGCUCUUAACCCUUGTT against Zfp597,-0.233
7,GGAAAAUGGAGCUGUGCUCTT against Prelid3a,0.298
8,GGUGUGUGGUGUUAAAAAATT against Mybph,-0.81
9,GCGAUUGAAGUCUCAGGGATT against Nrde2,-1.03
10,GCACCUUCAACCAACAAGGTT against Dph3,-0.311
11,GGUGCUAUUUACCAAACUCTT against Btg2,1.82
12,GGUCACUGAACCUAUUUCCTT against Arhgap15,-2.56 (active)
13,CCAUAUCUCAUGAGGAAGGTT against Olfr1368,1.53
14,GGAUUUAUGGCAAGUUUCUTT against Ppp2r5e,0.00387
15,GCUCCGUAAGAAGUCUCGUTT against Dhx16,-0.676
16,GGUUACAGAGAGACAUCAUTT against Cdk5rap2,0.942
17,GCUCUAGAAAGUUACAGAUTT against Crtam,0.317
18,GGCAAGGAGGAUGACAAAATT against Rnf113a2,0.416
19,GGAUGUGCUCUGUGAAUGCTT against Pgf,0.533
20,GCGGCUUUGGCAAUUCUCUTT against Olfr1361,-1.13
21,CCAAGAAUGUUUCCAUGUUTT against Slc12a5,-1.68
22,CCUACUCUCUAGAAAAGGATT against Olfr1006,-1.76
23,CCCUAUGGACUGAGUUUGUTT against Olfr183,-0.036
